# Measured values from the supplement of paper PMC12494721.
# Where a name gives a salt, the structure may show the parent alone.
# Legend:
# Conditions in all cases: incubation time: 27 h, anaerobic, 37 °C;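 for the amine columns active = adjusted P below 0.05 in both replicates with a change the same way and a mean fold change under 0.8 or over 1.25; inactive = the rest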
# [1] = tested on: Clostridium sporogenes DSM 1664; experiment: growth (OD595) fold change vs plate DMSO controls (fold change (ratio)); higher = more growth
# Procedure, shortened: (§1)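 To obtain OD, 595 nm absorbance readings were blank-subtracted, corrected for compound background using 20 µM compound solutions in water, and multiplied by a calibration factor of 5. They came from 96-well mGAM cultures grown anaerobically for 27 h at 37 °C and shaken before reading. Growth is the fold change relative to the median of plate DMSO controls. Two biological replicates were averaged, and fold changes above 1.5 were set to NA.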
# [2] = tested on: Escherichia coli IAI1; experiment: as above
# Procedure, shortened: as §1
# [3] = tested on: Klebsiella aerogenes DSM 30053; experiment: as above
# Procedure, shortened: as §1
# [4] = tested on: Ruminococcus gnavus DSM 108212; experiment: as above
# Procedure, shortened: as §1
# [5] = tested on: Klebsiella aerogenes DSM 30053; experiment: fold change of Histamine concentration vs plate DMSO controls (fold change (ratio)); higher = more amine produced, active = hit call of the paper (significant change in both replicates, either direction)
# Procedure, shortened: (§2)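 Anaerobic mGAM cultures of four gut bacterial strains were grown at 37 °C for 27 h in 80 µL wells, starting at OD 0.1 before 1:1 dilution. Compounds were at 20 µM final (sweeteners 50 µM). Whole cultures were extracted with cold acetonitrile/methanol containing 0.1% formic acid and centrifuged. Amines were quantified by LC–triple-quadrupole MS (dynamic MRM) against external calibration curves and drift-corrected within batch. Each value is the fold change versus plate DMSO controls, averaged over 2 biological replicates.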
# [6] = tested on: Clostridium sporogenes DSM 1664; experiment: fold change of Tryptamine concentration vs plate DMSO controls (fold change (ratio)); higher = more amine produced, active = hit call of the paper (significant change in both replicates, either direction)
# Procedure, shortened: as §2
# [7] = tested on: Ruminococcus gnavus DSM 108212; experiment: as above
# Procedure, shortened: as §2
# [8] = tested on: Escherichia coli IAI1; experiment: fold change of Putrescine concentration vs plate DMSO controls (fold change (ratio)); higher = more amine produced, active = hit call of the paper (significant change in both replicates, either direction)
# Procedure, shortened: as §2
# [9] = tested on: Klebsiella aerogenes DSM 30053; experiment: as above
# Procedure, shortened: as §2
# [10] = tested on: Escherichia coli IAI1; experiment: fold change of Cadaverine concentration vs plate DMSO controls (fold change (ratio)); higher = more amine produced, active = hit call of the paper (significant change in both replicates, either direction)
# Procedure, shortened: as §2
# [11] = tested on: Klebsiella aerogenes DSM 30053; experiment: as above
# Procedure, shortened: as §2
# [12] = tested on: Ruminococcus gnavus DSM 108212; experiment: fold change of 2-Phenylethylamine concentration vs plate DMSO controls (fold change (ratio)); higher = more amine produced, active = hit call of the paper (significant change in both replicates, either direction)
# Procedure, shortened: as §2
SMILES,growth [1],growth [2],growth [3],growth [4],fold change of Histamine concentration [5],fold change of Tryptamine concentration [6],fold change of Tryptamine concentration [7],fold change of Putrescine concentration [8],fold change of Putrescine concentration [9],fold change of Cadaverine concentration [10],fold change of Cadaverine concentration [11],fold change of 2-Phenylethylamine concentration [12]
O=C(O)c1ccccc1Nc1cc(Cl)ccc1C(=O)O [Lobenzarit disodium] (20 µM),0.929,1,1.02,1.08,1.02 (inactive),1.07 (inactive),0.976 (inactive),0.987 (inactive),0.994 (inactive),0.932 (inactive),1 (inactive),1.01 (inactive)
CN(N=O)C(=O)N[C@H]1C(O)O[C@H](CO)[C@@H](O)[C@@H]1O (mixture of isomers) [Streptozotocin] (20 µM),1.04,1.19,1,0.279,0.835 (inactive),0.798 (inactive),0.312 (active),1.04 (inactive),0.962 (inactive),1.31 (active),0.993 (inactive),0.376 (inactive)
C=C(NC(=O)C(=C)NC(=O)c1csc(C2=N[C@@H]3c4csc(n4)[C@H]4NC(=O)c5csc(n5)[C@H]([C@](C)(O)[C@@H](C)O)NC(=O)[C@H]5CSC(=N5)/C(=C/C)NC(=O)[C@H]([C@@H](C)O)NC(=O)c5csc(n5)[C@]3(CC2)NC(=O)[C@H](C)NC(=O)C(=C)NC(=O)[C@H](C)NC(=O)[C@H]([C@@H](C)CC)N[C@@H]2C=Cc3c([C@H](C)O)cc(nc3[C@H]2O)C(=O)O[C@@H]4C)n1)C(N)=O [Thiostrepton] (20 µM),0.00647,1.05,1.14,0.164,0.968 (inactive),0.033 (active),0.0887 (active),1.03 (inactive),1.03 (inactive),1.02 (inactive),1.02 (inactive),0.084 (active)
C[C@H](O)[C@H](O)[C@H]1CNc2[nH]c(N)nc(=O)c2N1 [Sapropterin dihydrochloride] (20 µM),1.12,0.893,0.928,0.813,0.931 (inactive),0.972 (inactive),0.945 (inactive),1.01 (inactive),1.01 (inactive),1.03 (inactive),1.01 (inactive),0.911 (inactive)
Clc1ccc(C(c2ccccc2Cl)C(Cl)Cl)cc1 (stereo not drawn) [Mitotane] (20 µM),1.01,1.04,1.03,1.34,1.01 (inactive),0.997 (inactive),1.01 (inactive),1.03 (inactive),1 (inactive),1.03 (inactive),1.01 (inactive),1.03 (inactive)
O=C(O)c1ccccc1C(=O)Nc1ccc(S(=O)(=O)Nc2nccs2)cc1 [Phthalylsulfathiazole] (20 µM),0.901,0.981,0.96,1.09,1 (inactive),1.1 (inactive),0.948 (inactive),1.03 (inactive),1.01 (inactive),1.04 (inactive),0.987 (inactive),0.919 (inactive)
CC(C)(C)c1ccc(C(O)CCCN2CCC(C(O)(c3ccccc3)c3ccccc3)CC2)cc1 (stereo not drawn) [Terfenadine] (20 µM),1.21,1,1.09,1.21,0.886 (inactive),1.06 (inactive),0.754 (active),1 (inactive),0.97 (inactive),1.05 (inactive),1.01 (inactive),0.815 (inactive)
CCN(CC)CCOCCOC(=O)C(CC)(CC)c1ccccc1 [Oxeladin citrate] (20 µM),1.05,0.997,1,1.01,0.957 (inactive),1.01 (inactive),0.889 (inactive),1.01 (inactive),1.02 (inactive),1.01 (inactive),0.994 (inactive),0.865 (inactive)
O=C(O)c1ccccc1Nc1cccc(C(F)(F)F)c1 [Flufenamic acid] (20 µM),1.16,0.983,1.07,0.538,0.993 (inactive),0.918 (inactive),0.989 (inactive),1.03 (inactive),1.02 (inactive),1.03 (inactive),1.02 (inactive),0.981 (inactive)
CCOc1ccc2c(c1)C(C)=CC(C)(C)N2 [Ethoxyquin] (20 µM),0.801,1,1.01,1.22,1.07 (inactive),1.06 (inactive),0.854 (inactive),1 (inactive),1.01 (inactive),0.994 (inactive),0.986 (inactive),0.807 (inactive)
CN[C@@H]1[C@H](O)[C@H](NC)[C@H]2O[C@@]3(O)C(=O)C[C@@H](C)O[C@H]3O[C@@H]2[C@H]1O [Spectinomycin dihydrochloride] (20 µM),1.04,0.864,0.93,0.692,0.762 (inactive),0.992 (inactive),0.991 (inactive),0.796 (inactive),1.08 (inactive),0.95 (inactive),1.02 (inactive),0.991 (inactive)
CCCOc1ccc2[nH]c(NC(=O)OC)nc2c1 [Oxibendazol] (20 µM),0.862,0.999,0.972,0.869,1.04 (inactive),0.982 (inactive),1 (inactive),1 (inactive),1.02 (inactive),1 (inactive),0.987 (inactive),0.996 (inactive)
NCCc1cc[nH]n1 [Betazole hydrochloride] (20 µM),1.01,0.989,1.03,1.02,0.96 (inactive),1 (inactive),1.04 (inactive),0.987 (inactive),1.02 (inactive),1 (inactive),1 (inactive),1.02 (inactive)
COc1ccccc1O [Guaiacol] (20 µM),0.997,1,1,1.02,0.966 (inactive),1.03 (inactive),1.05 (inactive),0.994 (inactive),0.999 (inactive),1.02 (inactive),0.988 (inactive),1.06 (inactive)
NC(=O)c1cccnc1 [Nicotinamide] (20 µM),0.909,0.979,0.964,0.672,0.994 (inactive),0.971 (inactive),0.993 (inactive),1.02 (inactive),0.896 (inactive),1 (inactive),1.1 (inactive),0.953 (inactive)
C=CCc1ccc(OC)c(OC)c1 [Methyleugenol] (20 µM),0.942,1.08,0.993,1.06,0.992 (inactive),0.986 (inactive),1.02 (inactive),1.02 (inactive),0.921 (inactive),0.988 (inactive),1.15 (inactive),1.02 (inactive)
N=C(N)Nc1ccc(C(=O)Oc2ccc3cc(C(=N)N)ccc3c2)cc1 [Nafamostat Mesylate] (20 µM),1.04,0.933,0.99,0.967,0.92 (inactive),0.959 (inactive),0.91 (inactive),1.04 (inactive),1.06 (inactive),1.04 (inactive),1.01 (inactive),0.948 (inactive)
O=C1NCC2(CCN(CCc3ccccc3)CC2)O1 [Fenspiride hydrochloride] (20 µM),1.08,0.982,1.05,1.03,0.89 (inactive),1.02 (inactive),1.03 (inactive),0.98 (inactive),0.973 (inactive),0.994 (inactive),1.02 (inactive),0.988 (inactive)
CCC[C@@H]1C[C@@H](C(=O)N[C@@H]([C@H]2O[C@H](SC)[C@H](OP(=O)(O)O)[C@@H](O)[C@H]2O)[C@H](C)Cl)N(C)C1 [Clindamycin Phosphate] (20 µM),0.836,1.04,0.998,0.709,1.01 (inactive),0.917 (inactive),0.844 (inactive),1.02 (inactive),1.01 (inactive),0.987 (inactive),0.999 (inactive),0.86 (inactive)
Cc1ccsc1C(=CCCN1CCC[C@@H](C(=O)O)C1)c1sccc1C [Tiagabine hydrochloride] (20 µM),1.03,0.984,1.05,1.01,0.968 (inactive),0.999 (inactive),0.971 (inactive),1.03 (inactive),1.02 (inactive),1.01 (inactive),1.01 (inactive),0.927 (inactive)
CC(=O)OCC(=O)[C@@]12N=C(C)O[C@@H]1C[C@H]1[C@@H]3CCC4=CC(=O)C=C[C@]4(C)[C@H]3[C@@H](O)C[C@@]12C [Deflazacort] (20 µM),0.981,0.976,0.986,0.905,1 (inactive),1.02 (inactive),1.07 (inactive),1.03 (inactive),1 (inactive),0.993 (inactive),0.991 (inactive),1.1 (inactive)
Oc1c(Br)cc(Br)c2cccnc12 [Broxyquinoline] (20 µM),0.98,0.92,0.951,0.643,1.09 (inactive),0.919 (inactive),0.562 (active),1.03 (inactive),1.02 (inactive),1.2 (inactive),0.968 (inactive),0.6 (inactive)
CN1CCN(C(c2ccccc2)c2ccc(Cl)cc2)CC1 (stereo not drawn) [Chlorcyclizine hydrochloride] (20 µM),1.15,1.16,0.997,0.999,1.09 (inactive),0.979 (inactive),0.89 (inactive),1.14 (inactive),1 (inactive),0.889 (inactive),0.981 (inactive),0.919 (inactive)
CC(=O)c1ccc(S(=O)(=O)NC(=O)NC2CCCCC2)cc1 [Acetohexamide] (20 µM),0.85,1.02,0.972,1.33,1.05 (inactive),1.03 (inactive),0.951 (inactive),0.999 (inactive),1 (inactive),1.05 (inactive),0.984 (inactive),0.942 (inactive)
